Assay results from the supplement of paper PMC10849652.
The full data set covers some 8,800 targets. This sample favours those with a hit. About 0.5% of all pairs of compound and target were hits. Unmarked numbers belong to inactive results.

Key:
Assay in all cases: log2 fold change, soluble protein after heating vs DMSO (PISA); higher = thermal stabilisation; K562 lysate, 10 uM; active = over 0.2 and 3.5 SD of the protein, either way, in both replicates (recomputed)
alvocidib = compound: CN1CC[C@H](c2c(O)cc(O)c3c(=O)cc(-c4ccccc4Cl)oc23)[C@H](O)C1 [alvocidib]
Outline: (§1)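 To prepare the extract, K562 pellets were dounce-homogenised in PBS pH 7.4 with 1 mM MgCl2, giving crude material at 1 mg/mL protein. This was treated with 10 μM compound for 30 min, then heated in aliquots for 3 min over 48°C-58°C before pooling and addition of NP-40 to 0.5% at 4°C. Centrifugation at 21,000xg for 90 min left soluble protein in the supernatant, which TMTpro 16plex LC-MS/MS quantified with equalised channel sums. Results are log-two fold changes in thermal stability compared with solvent controls, from duplicates.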

Tubastatin A = compound: CN1CCc2c(c3ccccc3n2Cc2ccc(C(=O)NO)cc2)C1 [Tubastatin A]
Outline: as §1

[1] = compound: CNC(=O)C1=CC=CC=C1NC2=NC(=NC=C2Cl)NC3=C(C=C(C=C3)N4CCOCC4)OC
Outline: as §1

defactinib = compound: CNC(=O)c1ccc(Nc2ncc(C(F)(F)F)c(NCc3nccnc3N(C)S(C)(=O)=O)n2)cc1 [defactinib]
Outline: as §1

[2] = compound: CNc1nc(-c2ccc3c(N)n[nH]c3c2)cc(N2C[C@@H](C(=O)NC3CCCCC3)CC[C@H]2C)n1
Outline: as §1

encorafenib = compound: COC(=O)N[C@@H](C)CNc1nccc(-c2cn(C(C)C)nc2-c2cc(Cl)cc(NS(C)(=O)=O)c2F)n1 [encorafenib]
Outline: as §1

[3] = compound: COC(=O)[C@H](CCSC)NC(=O)C1=C(C=C(C=C1)NC[C@H](CS)N)C2=CC=CC=C2
Outline: as §1

alisertib = compound: COc1cc(Nc2ncc3c(n2)-c2ccc(Cl)cc2C(c2c(F)cccc2OC)=NC3)ccc1C(=O)O [alisertib]
Outline: as §1

[4] = compound: COc1cc2nc(-c3cc(F)ccc3O)nc(N[C@@H]3CNC[C@H]3C(C)(C)O)c2cc1OC
Outline: as §1

gefitinib = compound: COc1cc2ncnc(Nc3ccc(F)c(Cl)c3)c2cc1OCCCN1CCOCC1 [gefitinib]
Outline: as §1

lapatinib = compound: CS(=O)(=O)CCNCc1ccc(-c2ccc3ncnc(Nc4ccc(OCc5cccc(F)c5)c(Cl)c4)c3c2)o1 [lapatinib]
Outline: as §1

crizotinib = compound: C[C@@H](Oc1cc(-c2cnn(C3CCNCC3)c2)cnc1N)c1c(Cl)ccc(F)c1Cl [crizotinib]
Outline: as §1

[5] = compound: C[C@H](C1=CC=C(C=C1)C(=O)NC2=C3C=CNC3=NC=C2)N
Outline: as §1

duvelisib = compound: C[C@H](Nc1ncnc2nc[nH]c12)c1cc2cccc(Cl)c2c(=O)n1-c1ccccc1 [duvelisib]
Outline: as §1

gandotinib = compound: Cc1cc(Nc2cc(CN3CCOCC3)c3nc(C)c(Cc4ccc(Cl)cc4F)n3n2)n[nH]1 [gandotinib]
Outline: as §1

tozasertib = compound: Cc1cc(Nc2cc(N3CCN(C)CC3)nc(Sc3ccc(NC(=O)C4CC4)cc3)n2)n[nH]1 [tozasertib]
Outline: as §1

doramapimod = compound: Cc1ccc(-n2nc(C(C)(C)C)cc2NC(=O)Nc2ccc(OCCN3CCOCC3)c3ccccc23)cc1 [doramapimod]
Outline: as §1

[6] = compound: Cc1cccc(CC(=O)N2CCc3c2ccc(-c2cn(C)c4ncnc(N)c24)c3F)n1
Outline: as §1

pictilisib = compound: CS(=O)(=O)N1CCN(Cc2cc3nc(-c4cccc5[nH]ncc45)nc(N4CCOCC4)c3s2)CC1 [pictilisib]
Outline: as §1

bafetinib = compound: Cc1ccc(NC(=O)c2ccc(CN3CC[C@H](N(C)C)C3)c(C(F)(F)F)c2)cc1Nc1nccc(-c2cncnc2)n1 [bafetinib]
Outline: as §1

Sequence of UniProt Q96A65 (Q96A65 whole entry, looked up): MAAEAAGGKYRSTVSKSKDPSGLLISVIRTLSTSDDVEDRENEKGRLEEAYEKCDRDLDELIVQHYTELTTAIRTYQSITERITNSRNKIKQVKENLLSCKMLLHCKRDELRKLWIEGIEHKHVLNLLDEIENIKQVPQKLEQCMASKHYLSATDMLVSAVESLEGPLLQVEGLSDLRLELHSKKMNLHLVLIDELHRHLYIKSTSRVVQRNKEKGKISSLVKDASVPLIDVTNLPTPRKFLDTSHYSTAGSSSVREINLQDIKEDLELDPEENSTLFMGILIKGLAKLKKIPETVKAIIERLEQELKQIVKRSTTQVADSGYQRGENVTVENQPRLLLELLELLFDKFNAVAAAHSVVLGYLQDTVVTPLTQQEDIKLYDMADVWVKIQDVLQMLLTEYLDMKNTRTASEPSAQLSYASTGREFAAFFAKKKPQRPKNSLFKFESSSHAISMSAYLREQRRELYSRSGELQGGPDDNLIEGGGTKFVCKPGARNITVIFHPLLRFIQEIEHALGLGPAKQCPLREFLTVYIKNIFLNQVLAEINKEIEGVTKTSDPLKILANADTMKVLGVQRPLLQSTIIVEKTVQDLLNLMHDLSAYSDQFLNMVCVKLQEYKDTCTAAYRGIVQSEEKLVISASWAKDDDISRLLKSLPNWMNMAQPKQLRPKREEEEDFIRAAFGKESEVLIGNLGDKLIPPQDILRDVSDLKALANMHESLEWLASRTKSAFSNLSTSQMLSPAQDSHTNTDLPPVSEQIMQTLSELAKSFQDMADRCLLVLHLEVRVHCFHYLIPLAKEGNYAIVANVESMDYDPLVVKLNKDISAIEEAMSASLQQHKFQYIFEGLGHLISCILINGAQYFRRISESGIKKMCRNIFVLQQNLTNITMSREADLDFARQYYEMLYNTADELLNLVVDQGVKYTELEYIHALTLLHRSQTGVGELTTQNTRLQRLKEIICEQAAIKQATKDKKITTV
Sequence of UniProt P35916 (P35916 whole entry, looked up): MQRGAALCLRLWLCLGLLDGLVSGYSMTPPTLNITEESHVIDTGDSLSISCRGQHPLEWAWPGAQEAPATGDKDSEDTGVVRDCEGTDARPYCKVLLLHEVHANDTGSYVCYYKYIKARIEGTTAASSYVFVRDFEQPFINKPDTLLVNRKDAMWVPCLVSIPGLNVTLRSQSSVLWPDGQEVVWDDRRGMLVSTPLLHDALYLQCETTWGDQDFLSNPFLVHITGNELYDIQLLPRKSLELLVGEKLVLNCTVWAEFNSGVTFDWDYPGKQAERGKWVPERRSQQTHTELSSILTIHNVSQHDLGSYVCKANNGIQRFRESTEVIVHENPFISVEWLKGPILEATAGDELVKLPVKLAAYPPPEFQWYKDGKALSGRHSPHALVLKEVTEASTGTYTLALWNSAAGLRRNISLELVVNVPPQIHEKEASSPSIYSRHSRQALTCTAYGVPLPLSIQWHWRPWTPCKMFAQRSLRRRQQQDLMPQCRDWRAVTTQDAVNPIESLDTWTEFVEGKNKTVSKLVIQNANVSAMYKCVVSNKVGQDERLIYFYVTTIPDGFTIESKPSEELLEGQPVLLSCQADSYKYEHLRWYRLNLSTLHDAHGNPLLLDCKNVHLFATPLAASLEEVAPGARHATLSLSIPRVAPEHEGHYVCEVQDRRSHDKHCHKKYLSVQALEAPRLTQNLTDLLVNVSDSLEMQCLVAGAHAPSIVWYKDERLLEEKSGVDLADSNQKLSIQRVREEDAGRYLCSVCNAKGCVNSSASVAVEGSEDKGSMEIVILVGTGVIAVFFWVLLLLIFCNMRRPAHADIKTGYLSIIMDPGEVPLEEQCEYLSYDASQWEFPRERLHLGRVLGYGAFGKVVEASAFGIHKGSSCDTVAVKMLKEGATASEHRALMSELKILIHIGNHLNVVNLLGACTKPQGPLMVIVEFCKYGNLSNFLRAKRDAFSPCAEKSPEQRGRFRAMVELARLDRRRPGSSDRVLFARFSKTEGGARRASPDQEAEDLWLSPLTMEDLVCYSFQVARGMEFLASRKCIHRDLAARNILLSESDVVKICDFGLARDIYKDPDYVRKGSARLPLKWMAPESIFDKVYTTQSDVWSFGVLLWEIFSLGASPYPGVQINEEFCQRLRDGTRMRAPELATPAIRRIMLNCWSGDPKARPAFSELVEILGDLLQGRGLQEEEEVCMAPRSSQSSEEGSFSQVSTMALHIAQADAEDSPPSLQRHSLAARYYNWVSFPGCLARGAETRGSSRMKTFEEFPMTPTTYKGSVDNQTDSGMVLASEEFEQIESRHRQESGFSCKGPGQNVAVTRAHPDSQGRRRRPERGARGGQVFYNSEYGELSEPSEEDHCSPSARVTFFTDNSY
Sequence of UniProt P51116 (P51116 whole entry, looked up): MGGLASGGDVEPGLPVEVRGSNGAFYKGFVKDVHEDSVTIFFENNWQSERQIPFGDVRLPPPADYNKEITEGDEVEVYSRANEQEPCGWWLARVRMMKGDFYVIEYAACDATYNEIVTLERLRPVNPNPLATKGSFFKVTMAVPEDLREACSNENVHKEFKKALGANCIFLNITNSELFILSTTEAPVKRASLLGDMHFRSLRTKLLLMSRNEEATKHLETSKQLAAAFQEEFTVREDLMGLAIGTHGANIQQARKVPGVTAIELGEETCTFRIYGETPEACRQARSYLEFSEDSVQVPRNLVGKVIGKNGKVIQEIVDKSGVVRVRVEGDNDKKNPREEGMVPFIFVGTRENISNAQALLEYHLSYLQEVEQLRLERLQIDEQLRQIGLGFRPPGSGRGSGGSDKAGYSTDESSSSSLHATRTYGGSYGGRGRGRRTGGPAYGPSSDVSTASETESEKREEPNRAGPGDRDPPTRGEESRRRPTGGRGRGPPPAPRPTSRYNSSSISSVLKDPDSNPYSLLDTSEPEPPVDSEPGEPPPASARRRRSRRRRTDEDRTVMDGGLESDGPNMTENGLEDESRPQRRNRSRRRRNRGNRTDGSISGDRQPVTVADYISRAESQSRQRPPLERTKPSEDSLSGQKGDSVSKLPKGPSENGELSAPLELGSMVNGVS
Sequence of UniProt P28676 (P28676 whole entry, looked up): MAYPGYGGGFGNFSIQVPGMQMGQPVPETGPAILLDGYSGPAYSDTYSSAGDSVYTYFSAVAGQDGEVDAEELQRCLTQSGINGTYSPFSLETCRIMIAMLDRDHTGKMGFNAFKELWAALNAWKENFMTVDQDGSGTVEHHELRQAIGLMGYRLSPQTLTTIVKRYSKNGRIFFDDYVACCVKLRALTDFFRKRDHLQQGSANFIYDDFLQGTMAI
Sequence of UniProt Q9NZC3 (Q9NZC3 whole entry, looked up): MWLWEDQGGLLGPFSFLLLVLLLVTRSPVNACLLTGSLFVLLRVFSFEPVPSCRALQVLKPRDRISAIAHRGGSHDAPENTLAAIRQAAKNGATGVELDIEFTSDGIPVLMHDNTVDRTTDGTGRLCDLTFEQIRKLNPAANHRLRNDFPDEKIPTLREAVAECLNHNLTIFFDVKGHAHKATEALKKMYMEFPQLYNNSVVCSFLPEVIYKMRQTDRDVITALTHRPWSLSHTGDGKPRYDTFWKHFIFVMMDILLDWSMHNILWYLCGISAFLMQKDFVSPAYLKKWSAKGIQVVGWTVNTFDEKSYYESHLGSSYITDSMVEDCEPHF
Sequence of UniProt Q96PY5 (Q96PY5 whole entry, looked up): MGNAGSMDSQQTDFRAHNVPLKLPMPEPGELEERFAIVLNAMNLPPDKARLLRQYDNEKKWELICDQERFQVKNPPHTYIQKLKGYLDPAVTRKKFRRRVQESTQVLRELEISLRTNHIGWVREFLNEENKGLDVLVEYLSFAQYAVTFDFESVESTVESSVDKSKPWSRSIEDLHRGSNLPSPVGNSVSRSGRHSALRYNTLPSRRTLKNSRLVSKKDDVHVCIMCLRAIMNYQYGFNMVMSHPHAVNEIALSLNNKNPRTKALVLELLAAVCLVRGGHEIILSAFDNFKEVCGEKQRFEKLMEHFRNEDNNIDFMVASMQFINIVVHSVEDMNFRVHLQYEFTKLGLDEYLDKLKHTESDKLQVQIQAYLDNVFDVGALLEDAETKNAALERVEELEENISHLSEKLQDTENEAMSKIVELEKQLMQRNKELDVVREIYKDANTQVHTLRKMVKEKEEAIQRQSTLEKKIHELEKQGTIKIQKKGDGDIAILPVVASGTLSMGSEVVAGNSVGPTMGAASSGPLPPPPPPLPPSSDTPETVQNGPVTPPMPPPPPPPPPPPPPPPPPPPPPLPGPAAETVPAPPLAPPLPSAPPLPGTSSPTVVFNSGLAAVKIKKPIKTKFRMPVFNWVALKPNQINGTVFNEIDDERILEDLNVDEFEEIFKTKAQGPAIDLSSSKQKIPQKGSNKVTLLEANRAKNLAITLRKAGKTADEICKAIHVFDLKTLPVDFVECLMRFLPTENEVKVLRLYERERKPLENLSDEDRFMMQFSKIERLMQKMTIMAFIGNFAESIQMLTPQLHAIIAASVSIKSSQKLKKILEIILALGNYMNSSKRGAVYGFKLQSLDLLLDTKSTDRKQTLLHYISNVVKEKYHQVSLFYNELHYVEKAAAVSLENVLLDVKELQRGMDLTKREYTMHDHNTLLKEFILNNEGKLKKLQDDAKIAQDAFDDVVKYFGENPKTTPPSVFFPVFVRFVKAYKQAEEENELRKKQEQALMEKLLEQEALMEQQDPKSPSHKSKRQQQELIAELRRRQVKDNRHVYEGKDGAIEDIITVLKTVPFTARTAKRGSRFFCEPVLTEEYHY
Sequence of UniProt P02792 (P02792 whole entry, looked up): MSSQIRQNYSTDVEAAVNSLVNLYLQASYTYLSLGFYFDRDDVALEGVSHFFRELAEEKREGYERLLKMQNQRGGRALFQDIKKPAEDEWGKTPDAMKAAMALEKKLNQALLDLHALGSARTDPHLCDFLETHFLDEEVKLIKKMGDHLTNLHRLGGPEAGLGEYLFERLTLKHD
Sequence of UniProt P54852 (P54852 whole entry, looked up): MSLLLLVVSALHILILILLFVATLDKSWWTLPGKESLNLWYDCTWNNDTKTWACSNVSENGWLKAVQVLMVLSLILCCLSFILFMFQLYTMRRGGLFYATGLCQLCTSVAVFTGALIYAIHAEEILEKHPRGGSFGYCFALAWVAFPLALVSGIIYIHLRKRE

| Target | log2 fold change (alvocidib) | log2 fold change (Tubastatin A) | log2 fold change [1] | log2 fold change (defactinib) | log2 fold change [2] | log2 fold change (encorafenib) | log2 fold change [3] | log2 fold change (alisertib) | log2 fold change [4] | log2 fold change (gefitinib) | log2 fold change (lapatinib) | log2 fold change (crizotinib) | log2 fold change [5] | log2 fold change (duvelisib) | log2 fold change (gandotinib) | log2 fold change (tozasertib) | log2 fold change (doramapimod) | log2 fold change [6] | log2 fold change (pictilisib) | log2 fold change (bafetinib) |
| --- | --- | --- | --- | --- | --- | --- | --- | --- | --- | --- | --- | --- | --- | --- | --- | --- | --- | --- | --- | --- |
| FAM76B (UniProt Q5HYJ3) | -0.019 | 0.012 | 0.068 | 0.076 | -0.002 | 0.013 | -0.146 | -0.02 | 0.016 | -0.018 | -0.049 | 0.028 | -0.19 | -0.02 | 0.023 | -0.021 | -0.016 | 0.269 (active) |  |  |
| FLT4 (UniProt P35916) | -0.086 | -0.001 | -0.428 (active) | 0.004 | -0.081 | -0.129 | 0.053 |  | 0.031 |  | -0.007 |  | -0.173 | 0.026 | 0.019 | -0.056 |  | -0.041 | 0.057 | -0.035 |
| EXOC3 (UniProt O60645) | 0.011 | -0.063 | 0.009 | 0.031 | -0.037 | 0.001 | 0.07 | 0.032 | -0.023 | -0.001 | -0.037 | -0.133 | 0.016 | -0.039 | -0.098 | 0.019 | 0.041 | 0.019 | -0.033 | -0.094 |
| EIF2B5 (UniProt Q13144) | 0.03 | -0.06 | 0.04 | 0.022 | 0.023 | -0.009 | 0.046 | -0.004 | 0.005 | -0.016 | -0.01 | -0.009 | -0.005 | 0.001 | -0.119 | -0.019 | 0.003 | 0.006 | -0.012 | -0.033 |
| FTL (UniProt P02792) | 0.013 | 0.187 | -0.04 | 0.15 | -0.097 | 0.145 | -0.076 | 0.067 | 0.007 | -0.024 | -0.072 | -0.066 | -0.022 | -0.001 | 0.068 | 0.008 | -0.024 | -0.018 | -0.027 | -0.052 |
| FYN (UniProt P06241) | -0.078 | 0.03 | -0.009 | 0.038 | -0.069 | 0.092 | -0.121 |  | 0.005 |  | 0.007 | 0.12 | -0.092 | -0.019 | 0.422 (active) | 0.054 | -0.04 | -0.057 | -0.201 | 0.198 |
| FBLL1 (UniProt A6NHQ2) | -0.009 | -0.049 | -0.036 | 0.047 | 0.081 | 0.042 | 0.056 | 0.012 | 0.005 | 0.035 | 0.014 | -0.041 | -0.277 (active) | 0.059 | 0.028 | 0.047 | -0.013 | 0.053 | -0.076 | -0.075 |
| EMP3 (UniProt P54852) | -0.227 | -0.021 | 0.067 | 0.009 | 0.056 | -0.016 | 0.022 | 0.053 | 0.052 | -0.071 | 0 | -0.002 | -0.763 (active) | 0 | 0.351 (active) | -0.078 | 0.029 | 0.329 (active) | -0.03 | -0.019 |
| EXOC4 (UniProt Q96A65) | 0.03 | -0.073 | -0.053 | 0.039 | -0.084 | 0.022 | 0.078 | 0.009 | 0.008 | -0.035 | -0.038 | -0.044 | 0.011 | 0.024 | -0.165 | -0.028 | -0.023 | 0.015 | 0.018 | -0.056 |
| FXR2 (UniProt P51116) | 0 | -0.159 | -0.083 | -0.117 | -0.018 | 0.06 | 0.064 | 0.017 | 0.013 | 0.012 | -0.002 | -0.017 | -0.022 | -0.016 | -0.074 | 0.009 | 0.037 | 0.027 | -0.055 | 0.002 |
| GCA (UniProt P28676) | -0.016 |  | -0.035 |  |  |  |  | -0.038 | -0.253 | -0.197 | 0.016 |  | -0.091 |  | -0.073 |  |  | 0.057 |  |  |
| FTSJ1 isoform 2 (UniProt Q9UET6) | 0.015 |  |  | 0.028 |  | -0.027 | 0.047 |  | -0.016 |  | 0.013 |  | -0.129 |  | 0.077 | -0.175 |  | 0.079 |  |  |
| GDE1 (UniProt Q9NZC3) | 0.307 | -0.047 | 0.014 |  | 0.024 | -0.045 | -0.02 |  | -0.038 |  | -0.016 | -0.005 | 0.842 (active) | 0.049 | -0.434 (active) | 0.157 | -0.017 | -0.409 (active) | 0.114 | -0.041 |
| FMNL2 isoform 3 (UniProt Q96PY5) |  | 0.108 | 0.011 |  | 0.044 |  |  | 0.073 | 0.119 | 0.241 | -0.077 | -0.17 |  | -0.085 |  |  | 0.091 |  |  |  |
| EPN2 (UniProt I3L356) | -0.108 |  |  |  |  |  |  | -0.253 | -0.02 | 0.321 | 0.014 |  | -0.361 |  | 0.081 |  |  | 0.146 | -0.054 | 0.031 |
| EIF2B5, A0A3B3ITK8 |  |  |  |  |  |  |  | -0.014 | -0.03 | -0.08 | -0.108 |  |  |  |  |  |  |  |  |  |
| GAPVD1 (UniProt Q14C86) |  |  |  |  |  |  |  |  | 0.071 |  | 0.03 |  |  |  |  |  |  |  | -0.138 | 0.014 |
| FOXJ2 (UniProt Q9P0K8) | 0.006 | -0.114 | 0.021 |  | 0.053 | -0.081 | 0.022 | -0.308 |  | 0.057 |  |  | -0.037 | 0.039 | 0.044 | 0.127 |  | 0.056 | 0.043 | -0.224 |
| EWSR1 (UniProt H7BY36) | 0.206 | 0.179 |  | 0.14 | 0.037 | 0.063 | -0.061 |  |  |  |  | -0.042 | 0.07 | -0.011 | -0.167 | 0.01 | -0.066 | 0.019 | 0.071 | 0.293 |
| DYRK1A isoform 2 (UniProt Q13627) | 0.225 | 0.023 | 0.148 |  |  |  |  |  |  |  |  | -0.071 | -0.171 |  | 0.014 |  | 0.092 | 0.034 | -0.166 | 0.145 |
| DTL (UniProt Q9NZJ0) | -0.008 | -0.072 | -0.003 | 0.071 | -0.092 |  |  | -0.038 |  | 0.043 |  | -0.035 | 0.059 | 0.174 | -0.053 |  | 0.064 | 0.006 | -0.026 | -0.099 |
